Compound activity deposited in PubChem BioAssay by several laboratories.
Sampled rows, rich in hits. Any-hit rate of the full collection: about 5.9%.
HSF-1 act: increases HSF-1 driven luciferase reporter signal; NIH3T3-HGL HSF-1 luciferase reporter, MG132, 8 h; 100% = twice DMSO control signal; activation, % at 9 µM; actives 1.7% (n = 300,000); AID 504408;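 active = mean replicate activation of at least 50% with a set share of replicates each reaching 50%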
FXN GAA850 act: activators of GAA850 frataxin (FXN) promoter; HEK293 lucGAA850 FXN promoter luciferase reporter, 24 h; percent of 10 µM SAHA response; activation, % at 6 µM; actives 0.56% (n = 360,000); AID 540364;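 active = activation above the average of all compounds screened plus 3 SD, cutoff fixed separately per campaign, cut at about 7.5% in these data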
DAX1 inh: NR0B1 (DAX1) inhibition | P51843 | HEK293 Gal4-DAX1 luciferase reporter, luminescence | inhibition, % at 6.75 µM | actives 0.99% (n = 340,000) | AID 504766;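 active = inhibition above the mean over all tested compounds plus 3 SD, cut at about 4.2% in these data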;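 also: inhibition shows as a rise in luminescence from relieved DAX1 repression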
HSP90 inh: inhibitors of HSP90 luciferase refolding in rabbit reticulocyte lysate | luciferase refolding luminescence, 3 h | inhibition, % at 5.6 µM | actives 0.91% (n = 290,000);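 active = inhibition above the screen-wide mean plus 3 SD, computed separately per campaign, cut at about 16% in these data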;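 also: inhibitors lower the luminescence because luciferase stays unfolded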
HSF1 inh: HSF1 inhibition; actives 0.77% (n = 300,000); NIH3T3-HGL HSE-luciferase, MG132-induced, luminescence 8 h; hits give low values; activity change, negative = inhibition, % at 7.5 µM (by protocol); AID 2098;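 active = more than half of replicate wells show activity change below -50%, luminescence cut by over half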;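 also: luciferase reports HSF-1 transcriptional activity via heat shock element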
AHR act: human AHR activation. P35869. AHR-responsive luciferase reporter cells, luminescence. activation, % at 5 µM. actives 2.5% (n = 320,000); in the data active = activation above about 47%
Target sequence (P35869 whole entry, looked up): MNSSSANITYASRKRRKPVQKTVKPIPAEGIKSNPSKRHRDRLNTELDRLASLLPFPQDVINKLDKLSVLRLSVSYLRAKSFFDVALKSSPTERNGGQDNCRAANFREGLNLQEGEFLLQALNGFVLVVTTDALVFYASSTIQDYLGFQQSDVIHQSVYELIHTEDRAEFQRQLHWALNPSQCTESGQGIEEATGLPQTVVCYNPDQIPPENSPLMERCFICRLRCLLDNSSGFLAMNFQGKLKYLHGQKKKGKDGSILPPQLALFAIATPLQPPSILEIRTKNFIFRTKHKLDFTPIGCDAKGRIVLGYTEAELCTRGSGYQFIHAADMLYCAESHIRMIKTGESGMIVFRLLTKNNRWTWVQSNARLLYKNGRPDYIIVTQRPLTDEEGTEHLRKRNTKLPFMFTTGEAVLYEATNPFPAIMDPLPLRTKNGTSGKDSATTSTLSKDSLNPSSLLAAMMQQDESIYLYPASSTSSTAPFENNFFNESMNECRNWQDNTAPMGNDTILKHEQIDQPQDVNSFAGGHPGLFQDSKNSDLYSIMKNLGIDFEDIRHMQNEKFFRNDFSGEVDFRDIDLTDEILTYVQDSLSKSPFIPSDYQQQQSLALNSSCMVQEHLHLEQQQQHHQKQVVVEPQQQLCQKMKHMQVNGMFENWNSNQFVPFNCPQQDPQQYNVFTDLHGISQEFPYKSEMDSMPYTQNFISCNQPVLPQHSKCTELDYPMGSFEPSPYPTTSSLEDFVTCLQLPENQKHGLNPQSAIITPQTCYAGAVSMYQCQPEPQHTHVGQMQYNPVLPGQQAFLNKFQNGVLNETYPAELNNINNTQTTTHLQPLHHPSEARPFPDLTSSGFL
A number is an active result; 0 = inactive; - = no result shown.

SMILES	HSF-1 act	FXN GAA850 act	DAX1 inh	HSP90 inh	HSF1 inh	AHR act
CN1C(=O)/C(=C/c2cccn2-c2ccc3ccccc3c2)C(=O)NC1=S	0	0	0	0	0	0
O=P(Nc1c(Cl)cccc1Cl)(c1ccccc1)c1nc2c(s1)CCCC2 (configuration not stated)	0	0	0	0	0	0
COCCNC(=O)CN1C(=O)CN=C(c2ccccc2)c2ccccc21	0	0	4.5	0	0	0
CC(=O)OC(C)(C)/C=C/C(=O)C(C)(O)C1[C@H](O)C[C@@]2(C)C3CC=C4C(CC[C@@H](O)C4(C)C)[C@]3(CO)C(=O)C[C@]12C (some centres not stated)	0	0	0	0	-52.3	0
O=C1CC(N2CC=C(c3ccc(F)cc3)CC2)C(=O)N1c1ccc(F)cc1 (configuration not stated)	0	0	0	0	-70.6	0
COc1cc(C2NCc3ccccc3-n3cccc32)ccc1O (configuration not stated)	54.2	0	0	0	0	0
CCCCn1c(O)c(C(C)=Nc2ccc(C(=O)O)cc2)c(=O)[nH]c1=O	0	0	0	0	0	0
COc1ccc(N2C(=O)NC(=O)/C(=C/c3ccc([N+](=O)[O-])s3)C2=O)cc1	64.3	0	-	0	0	0
COc1ccccc1N(CC(=O)NC1CCCCC1)C(=O)c1cnn(C(C)C)c1	0	0	0	0	0	0
CC=C(CC)C1(CC)C(=O)NC(=S)NC1=O	-	0	0	-	-	-
CCCCNC(=O)CN1C(=O)CN=C(c2ccccc2)c2ccccc21	0	0	0	0	0	0
C/C=C(\C)C(=O)N[C@@H](c1ccccc1)[C@@H](O)C(=O)O[C@H]1C[C@@]2(O)[C@@H](OC(=O)c3ccccc3)C3[C@](C)(C(=O)[C@H](O)C(=C1C)C2(C)C)[C@@H](O)C[C@H]1OC[C@@]31OC(C)=O (some centres not stated)	0	0	0	0	0	0
O=C(Cc1ccccc1)Oc1ccc(N2C(=O)CCC2=O)cc1	0	0	0	0	0	0
O=C(O)[C@H]1NC[C@H]2C[C@H]21	0	0	4.8	0	0	0
Cc1ccc(N/N=C/c2c(O)n(-c3ccccc3)c(=O)[nH]c2=O)cc1	0	0	0	24.0	0	0
CCc1ccc(N2C(=O)NC(=O)/C(=C/c3cccn3CCOc3ccc(C(C)CC)cc3)C2=O)cc1 (configuration not stated)	0	0	0	29.4	0	0
O=C(c1ccc(N2CCCCC2)c([N+](=O)[O-])c1)N1CCC2(CC1)OCCO2	0	0	5.1	0	0	0
O=c1c2ccccc2nc(-c2cccs2)n1-c1ccccc1	0	0	0	0	0	0
C=CCN1CCc2cccc3c2[C@H]1Cc1ccc(O)c(O)c1-3	95.4	0	0	0	0	0
CC(C)(C)NC(=S)N1CCn2cccc2C1c1cccnc1 (configuration not stated)	0	0	0	0	0	0
CCOc1cc2c(cc1OCC)-n1cccc1C(c1ccccc1F)NC2 (configuration not stated)	0	0	0	0	0	0
O=C(O)C(Cc1cnc[nH]1)NS(=O)(=O)c1ccc(Br)cc1 (configuration not stated)	0	0	0	0	0	0
NC(N)=N/N=C/c1cn(-c2ccccc2)nc1-c1cccs1	0	0	0	0	0	49.5
COc1ccccc1N1CCN(Cc2cccc(OC)c2O)CC1	87.9	0	0	0	0	0
O=C1NC(=S)NC(=O)C1=Cc1cccn1-c1ccc(O)cc1	153.8	0	0	0	0	-
SMILES	HSF-1 act	FXN GAA850 act	DAX1 inh	HSP90 inh	HSF1 inh	AHR act
CC(=O)O[C@@]12CO[C@@H]1C[C@H](O)[C@@]1(C)C(=O)[C@H](O)C3=C(C)[C@@H](O)C[C@@](O)([C@@H](OC(=O)c4ccccc4)C12)C3(C)C (some centres not stated)	0	0	4.3	0	0	0
ClCCN1CCSCC1	-	0	0	-	-	-
CCCCn1c(C)c(C(=O)O)c2cc(OC)c3ccccc3c21	0	0	0	0	0	0
C=CCN1CC[C@]23c4c5ccc(O)c4OC2[C@H](O)CC[C@@]3(O)[C@H]1C5 (some centres not stated)	-	0	0	-	-	0
CCOC(=O)c1c(C)n(Cc2ccccc2)c2ccc(OCC(O)Cn3nc(C)nc3C)cc12 (configuration not stated)	0	0	0	0	0	0
CCOC(=O)c1ccc(N=C(C)c2c(O)[nH]c(=O)[nH]c2=O)cc1	0	0	0	0	-63.3	0
CCOc1cc(C2NCc3ccccc3-n3cccc32)ccc1OC (configuration not stated)	0	0	0	0	0	0
CCN(CC)c1ccc(/C=C2\C(=O)NC(=S)N(C)C2=O)o1	0	0	7.5	0	0	0
COc1ccc(-c2nc3ccccc3c(=O)n2-c2cccnc2)cc1	0	0	0	0	-68.8	0
COC(=O)C1=C(c2c(C)noc2C)C[C@@H]2CC[C@H]1N2C(=O)NCc1ccco1	-	0	0	-	-	0
COc1ccc(OC)c(C(O)C2CCCCN2)c1 (configuration not stated)	0	0	0	0	0	0
C[C@]12CC[C@H](O)C[C@H]1CC[C@@H]1[C@@H]2CC[C@]2(C)C(=O)CC[C@@H]12	-	0	4.3	-	-	0
O=C(Cc1ccccc1)Oc1ccccc1N1C(=O)CCC1=O	0	0	0	0	-61.8	0
CCN(CC)c1ccc(C=C2C(=O)N(C)C(=S)N(C)C2=O)o1	0	0	0	0	0	0
CCOC(=O)c1c(C)n(Cc2ccccc2)c2ccc(OCC(O)Cn3nc(C)cc3C)cc12 (configuration not stated)	-	0	0	0	-	55.1
CP(=O)(Nc1ccc(Cl)cc1)c1nc2c(s1)CCCC2 (configuration not stated)	0	0	0	0	0	69.6
CCOc1cc2c(cc1OCC)-n1cccc1C(c1cccc(OCC)c1O)NC2 (configuration not stated)	51.1	0	0	0	0	0
CCc1ccc(N2C(=O)NC(=O)/C(=C/c3cccn3CCOc3ccc(C)cc3)C2=O)cc1	0	0	0	0	0	0
CC(=O)OC(C)(C)/C=C/C(=O)[C@](C)(O)[C@H]1[C@H](O)C[C@@]2(C)[C@@H]3CC=C4[C@H](C[C@H](O)C(=O)C4(C)C)[C@]3(C)C(=O)C[C@]12C	-	0	0	0	-	-
CCOC(=O)c1ccc(N2C(=O)CC(N3CC=C(c4ccc(F)cc4)CC3)C2=O)cc1 (configuration not stated)	0	0	0	0	0	0
CCc1ccc2nc(N3CCC(C(=O)N4CCC5(CC4)OCCO5)CC3)sc2c1	0	0	0	0	0	0
CCC1(C2=NCCN2)Cc2ccccc2O1 (configuration not stated)	-	0	0	-	-	0
